An excerpt weighted towards active compounds, which were near 4.7% of everything screened.
D1 antagonist: human D1 dopamine receptor antagonism; 360,000 tested, 3.2% active; P21728; activity change, negative = inhibition, % at 10 µM; HEK293 TREx D1 cells, calcium flux, dopamine EC80; hits give low values; in the data active = activity change below about -30%; also: % is scaled to controls: 0 for no effect and ±100 for the full control effect
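Calcium flux readout: force-coupled, inducible Hek293 Trex D1 line, cells induced overnight at 30 C with tetracycline, dye-loaded 30–90 min at RT. Antagonism scored against EC80 dopamine challenge given 180 s after compound.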
D1 potentiator: enhances dopamine response at the human D1 receptor. P21728. HEK293 TREx D1 cells, calcium flux, dopamine EC20 potentiation. potentiation, % at 10 µM. 360,000 tested, 0.036% active. AID 504651; in the data active = potentiation above about 30%; also: 0% is about no effect
TRHR ag: activates the human TRH receptor. 360,000 tested, 0.18% active. activation, % at 2 µM. TRHR cells, calcium flux fluo-8, FDSS agonist mode; also: 0% is about no effect
Target sequence (P34981 whole entry, looked up): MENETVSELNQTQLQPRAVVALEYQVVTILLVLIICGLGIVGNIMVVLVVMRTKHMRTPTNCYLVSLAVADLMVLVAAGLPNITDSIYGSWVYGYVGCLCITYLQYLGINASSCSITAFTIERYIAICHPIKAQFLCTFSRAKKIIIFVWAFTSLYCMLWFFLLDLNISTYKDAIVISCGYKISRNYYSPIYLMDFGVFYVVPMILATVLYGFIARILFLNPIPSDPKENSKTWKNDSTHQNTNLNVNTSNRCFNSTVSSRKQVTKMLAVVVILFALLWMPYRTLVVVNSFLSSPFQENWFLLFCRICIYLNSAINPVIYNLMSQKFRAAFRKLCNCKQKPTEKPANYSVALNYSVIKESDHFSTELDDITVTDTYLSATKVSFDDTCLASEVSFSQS
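Fluo-8-loaded TRHR cells; 10 s baseline, compound added, kinetic Ca2+ fluorescence read 1/s, agonist mode.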
D1 ag: agonists of human D1 dopamine receptor; P21728; HEK293 T-REx D1 cells, calcium flux, agonist mode; activation, % at 2 µM; 360,000 tested, 1% active; AID 504660; also: 0% is about no effect
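Tetracycline-induced HEK293 TREx D1 cells, force-coupled to calcium signalling, were dye-loaded with a no-wash calcium kit. Compound was pin-added after a 10 s baseline. Fluorescence was read kinetically at 1 cycle/s for 180 s, with calcium rises flagged as agonism.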
TRHR PAM: allosteric enhancers of human TRH receptor. P34981. 360,000 tested, 0.66% active. enhancement, % at 2 µM. TRHR cells, fluo-8 calcium fluorescence, EC20 TRH enhancement; in the data active = enhancement above about 30%; also: 0% is about no effect
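Enhancer read-out: after compound pinning and an initial kinetic agonist-mode read, an EC20 of TRH (10 nM final) was injected and fluo-8 calcium signal (Ex 480/Em 530) followed at 1 s/cycle for 100 cycles in TRHR-expressing cells.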
Numbers without * were called inactive; ! = a repeat was not active. Rule as the data show it, unless noted: active = activation above about 30%; inactive = the rest.

SMILES	D1 antagonist	D1 potentiator	TRHR ag	D1 ag	TRHR PAM
Clc1cccc(CNc2nnnn2-c2ccccc2)c1	-46*	-11	0	37*	-2
O=C(CCCc1ccccc1)NCCC1=CCCCC1	-10	-4	-2	0	0
COc1ccc(-c2[nH]ncc2CN2CCC(OCc3ccccc3)CC2)c(F)c1	-52*	-5	0	11	1
CCN(CC)S(=O)(=O)c1ccc2c(c1)N(CC(=O)Nc1ccc(OC)cc1)C(=O)CS2	10	-2	0	-1	-1
COC(=O)c1c(C)[nH]c(C(=O)C(C)OC(=O)C2CC(=O)N(CCc3ccccc3)C2)c1C (stereo unspecified)	-33*	-18	0	3	3
Cc1ccc(-c2[nH]c3cc(C(=O)NCCCn4ccnc4)ccc3c(=O)c2O)cc1	-57*	-8	3	5	7
Cc1ccccc1C(=O)N1CCC(C(=O)NC(C)c2ccc(-n3ccnc3)cc2)CC1 (stereo unspecified)	19	-5	0	2	0
O=c1c(-c2ccccc2)c(-c2ccccc2)oc2cc(O)cc(O)c12	53	-1	-3	40*	-10
O=C(Nc1ccccc1)c1cccc(S(=O)(=O)Nc2cccc(F)c2)c1	-40*	-1	0	16	-7
Cc1cccc(CNC(=O)C2CCCN(S(=O)(=O)c3cn(C)cn3)C2)c1 (stereo unspecified)	1	0	0	-1	0
Cc1nc(CN(C)C(=O)c2cc(COc3ccc4ncccc4c3)on2)cs1	-37*	-2	1	16	-4
O=C(NC1CCCc2c1cnn2-c1ccc(F)cc1F)c1cnccn1 (stereo unspecified)	-4	7	-1	5	2
O=C(Nc1ccc(Br)cc1F)c1ccncc1	-1	10	-1	0	0
COc1cc(/C=C/c2nc3cc(Cl)ccc3c(=O)n2-c2ccc(C)cc2C)cc(OC)c1OC	-44*	-1	0	-1	-3
COC(=O)[C@@H](N)Cc1ccc(O)c(O)c1	-53*	-6	1	-2	-28
S=C(NC1CCCC1)N1CCN(C/C=C/c2ccccc2)CC1	-36*	-10	-1	16	5
COc1ccc(NC(=O)CN2C(=O)c3cccnc3Sc3ccccc32)cc1OC	11	-4	-1	1	-8
CC(=O)N1CCN(S(=O)(=O)c2cccc(C(=O)OCC(=O)N3CC(=O)Nc4ccccc43)c2)CC1	17	-6	0	-2	-4
COc1ccc(CN(C(=O)c2cc(=O)c3ccccc3o2)C2CCS(=O)(=O)C2)cc1OC (stereo unspecified)	-37*!	13	0	4	-3
CCc1ccc(CNC(=O)c2cc3n(n2)CCCN(Cc2ccccc2)C3=O)cc1	-47*	-3	0	66*	2
COc1ccc(-c2cc3nc(C)c(CCC(=O)NC(C)c4ccccc4)c(C)n3n2)c(OC)c1 (stereo unspecified)	-7	-1	0	-1	2
O=[N+]([O-])c1cccc(C(O)C23CN4CN(CN(C4)C2)C3)c1 (stereo unspecified)	2	7	0	2	-2
Cc1c(N/C(=N/S(=O)(=O)c2ccc(Cl)cc2)c2ccccc2)c(=O)n(-c2ccccc2)n1C	-63*	-2	0	2	-24
Nc1ccc(S(=O)(=O)NC2(C(F)(F)F)NC(=O)N(c3cccc(Cl)c3)C2=O)cc1 (stereo unspecified)	-6	-4	1	0	-5
Cc1ccc(C(NC(=O)c2cccc(S(=O)(=O)N3CCN(C)CC3)c2)c2ccccc2)cc1 (stereo unspecified)	-66*	-1	1	5	2
SMILES	D1 antagonist	D1 potentiator	TRHR ag	D1 ag	TRHR PAM
Cc1c(CC(=O)NCc2ccccc2)c(=O)oc2c(C)c(O)ccc12	-2	-2	-1	-1	-1
CCN1CCN(C(=O)Nc2cc(Cl)ccc2OC)CC1	0	-2	0	2	0
COC(=O)C1=NN(C(=O)c2ccccc2)C(C)(O)C1 (stereo unspecified)	2	1	-1	3	2
Cc1cc(C)cc(C(=O)OCC(=O)Nc2cccc(S(=O)(=O)NC3=NCCCCC3)c2)c1	-45*	-5	1	3	4
Nc1cc(N)nc(CS)n1	-54*	3	0	3	-2
O=C(c1ccc(CNS(=O)(=O)c2ccc(Br)cc2)cc1)N1CCCC1	1	6	-1	2	1
Cc1ccc(-n2nc3c(c2NC(=O)c2ccccc2Br)CS(=O)C3)cc1 (stereo unspecified)	-43*	-4	0	2	3
Fc1ccc(Nc2nc(-c3ccncc3)cs2)cc1	-52*	-11	0	1	5
O=C1CCC(C(=O)N2CCCC(C(=O)c3ccc4c5c(cccc35)CC4)C2)=NN1 (stereo unspecified)	-33*	-3	1	2	-2
